About 25,000 (6.9%) of roughly 360,000 compounds were called active. Inconclusive results (about 9%) are left out. The call rests on the fitted dose curve; in most records, active means well fitted inhibition curve with a large enough effect; inconclusive means small, poorly fitted or top-dose-only effect; inactive means flat fitted curve, though single readings scatter. The list comes from a sample in which actives are over-represented; it also holds similar structures and randomly drawn compounds. Where a call stands in place of a potency, no number is given.
Each molecule was assayed against Luciferin 4-monooxygenase (Photinus pyralis) (UniProt P08659) (assay: qHTS profiling assay for firefly luciferase inhibitor/activator using purifed enzyme and Km concentrations of substrates (counterscreen for miR-21 project)). Conditions: purified FLuc, luminescence inhibition; series mostly up to 57.5 µM.
Method in brief: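 Purified P. pyralis luciferase, 10 nM final, with Km-level 10 uM D-luciferin and 10 uM ATP in 50 mM Tris acetate pH 7.5, 10 mM Mg acetate, 0.01% Tween-20, 0.05% BSA; 6-point qHTS titration about 60 µM downward; luminescence read.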
Further: nearly all actives have a fitted effect of over 55% in size.
Potency means the concentration at half of the fitted maximal effect.

Sequence of Luciferin 4-monooxygenase (Photinus pyralis) (P08659 whole entry, looked up): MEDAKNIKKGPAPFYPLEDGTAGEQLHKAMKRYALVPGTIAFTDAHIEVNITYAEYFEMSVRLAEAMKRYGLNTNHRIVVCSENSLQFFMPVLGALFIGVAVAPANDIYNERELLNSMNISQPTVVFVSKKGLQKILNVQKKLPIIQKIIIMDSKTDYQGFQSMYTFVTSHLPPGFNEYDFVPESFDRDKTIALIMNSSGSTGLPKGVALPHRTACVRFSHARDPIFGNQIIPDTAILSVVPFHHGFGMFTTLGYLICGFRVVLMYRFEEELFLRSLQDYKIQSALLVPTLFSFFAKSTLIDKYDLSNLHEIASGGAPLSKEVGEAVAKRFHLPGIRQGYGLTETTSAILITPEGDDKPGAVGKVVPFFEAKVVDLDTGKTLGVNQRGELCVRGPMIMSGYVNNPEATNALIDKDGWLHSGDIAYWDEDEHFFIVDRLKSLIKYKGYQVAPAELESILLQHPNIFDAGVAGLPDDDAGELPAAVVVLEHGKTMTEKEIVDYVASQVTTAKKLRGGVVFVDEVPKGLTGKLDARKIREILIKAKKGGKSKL

SMILES | Potency
COC(=O)c1c(NC(=O)C(=O)N2CCCCC2)sc2c1CC(C)(C)OC2 | inactive
COc1cc2ccccc2cc1C(=O)Nc1ccc(S(=O)(=O)Nc2cc(C)on2)cc1 | inactive
CC(=O)Nc1ccc(NC(=S)NC(=O)/C=C/c2ccccc2)cc1 | inactive
Cc1ccc(C(=O)NC2CCN(C(=O)Nc3ccc(F)cc3)CC2)cc1 | inactive
O=C(Cn1cnc2c(cnn2-c2ccccc2)c1=O)NCc1ccccc1 | inactive
CC1=C(c2ccc(F)cc2)S(=O)(=O)N=C1N1CCC(C(=O)NCCc2ccccc2C)CC1 | inactive
COc1ccc(NC(=O)CN(C)C(=O)CNC(=O)C2CCCCC2)cc1 | inactive
CC(C)c1ccc(S(=O)(=O)N2CCC3(CC2)OCCO3)cc1 | inactive
CCNc1nc(SCCOc2ccccc2)nc(N(C)C)n1 | inactive
Nc1c(-c2ccc(F)cc2)cnn1C1CCS(=O)(=O)C1 (stereo not given) | inactive
CCN(CC)c1ccc(/C=N/NC(=O)CNC(=O)c2cccs2)cc1 | 23.9 µM (active)
O=C(c1ccc(Cl)c(S(=O)(=O)N2CCCCC2)c1)N1CCCCCC1 | inactive
O=[N+]([O-])c1ccc(NCCCO)c(C(F)(F)F)c1 | inactive
CC(=O)c1cccc(NC(=S)N2CCN(S(C)(=O)=O)CC2)c1 | inactive
Cc1ccc2nc(-c3ccc(Br)cc3)cn2c1 | 0.0849 µM (active)
CCNC(=O)CCc1nc(-c2ccc(C)cc2)no1 | inactive
O=C(CCc1nc(CN2CCN(S(=O)(=O)c3ccc(Cl)cc3)CC2)no1)N1CCCCC1 | inactive
Cc1cc(C(=O)N/N=C/c2ccc(O)c([N+](=O)[O-])c2)c(C)n1-c1ccc(F)cc1 | 2.39 µM (active)
COc1ccc([C@H]2CC(=O)C=C(/C=C/c3ccc(Cl)cc3)C2)cc1 | inactive
Cc1ccc(-c2cn(S(=O)(=O)c3cccc([N+](=O)[O-])c3)nc2N)cc1 | inactive
CC(C)CC(=O)N1CCN(Cc2ccccc2Br)CC1 | inactive
FC(F)(F)c1cnc(Oc2ccccc2-c2nnc(-c3ccc(Cl)cc3)o2)c(Cl)c1 | inactive

SMILES | Potency
O=C(Nc1ccc(OC(F)(F)F)cc1)C1CCCN(S(=O)(=O)c2ccc(Br)s2)C1 (stereo not given) | inactive
COc1cc(CO)ccc1OCC(=O)Nc1cccc2ccccc12 | 10.7 µM (active)
Cc1ccnc(NC(=O)CCCOc2ccccc2)c1 | inactive
COc1ccc(CCNC(=O)Cn2c(=O)n(-c3ccccc3)c(=O)c3c(C)c(C)sc32)cc1OC | inactive
CC(=O)Nc1ccc(Oc2ccc3c(c2)C(=O)NC3=O)cc1 | inactive
CSCCC(NC(=O)COc1ccccc1)C(=O)N(C)CC(=O)Nc1ccc(C)cc1 (stereo not given) | inactive
Cc1c(Cl)cccc1NC(=O)NCCCN1CCCC1=O | inactive
Cc1nc(Nc2ccccc2F)c2nnn(Cc3ccccc3Cl)c2n1 | inactive
O=C(COc1ccccc1Cl)Nc1ccccc1C(=O)NC1CC1 | inactive
Cc1cccc(OCCSc2nc3ccc(NC(=O)COc4ccccc4C)cc3s2)c1 | inactive
C/C(=N\NC(=O)CC(C)C)c1c(C(F)(F)F)[nH]n(-c2nc3ccccc3s2)c1=O | 5.36 µM (active)
CCN(CC)CCn1c(/N=C/c2cc(Br)ccc2O)nc2ccccc21 | inactive
Cc1cc(-c2ccc(C)c(S(=O)(=O)N3c4ccccc4CC3C)c2)on1 (stereo not given) | inactive
Cc1cc(C)cc(NC(=O)C2CCCN2S(=O)(=O)c2cccc3cccnc23)c1 (stereo not given) | inactive
Cc1ccc(Cl)cc1N1CCN(C(=O)c2cccn3c(=O)c4cc(Cl)ccc4nc23)CC1 | inactive
O=C(N/N=C/c1c[nH]c2ccccc12)c1cc2ccccc2o1 | 13.5 µM (active)
CCN(CC)c1ccc(C(=O)OCC(=O)c2ccco2)cc1 | 15.1 µM (active)
Cc1ccc2c(c1)C(O)(CC(=O)c1cccnc1)C(=O)N2 (stereo not given) | inactive
O=C(COc1coc(CN2CCN(c3ccccc3)CC2)cc1=O)Nc1ccccc1F | inactive
Cc1nc(CN(C)C(=O)CC2C(=O)NCCN2Cc2ccc(F)cc2)cs1 (stereo not given) | inactive
COc1ccccc1NC(=O)C1=C(C)NC(=O)NC1c1ccc(C)s1 (stereo not given) | inactive
Cc1ccc(C(=O)Nc2ccc(C)c(S(=O)(=O)N(C)C)c2)s1 | 1.9 µM (active)

SMILES | Potency
COc1ccc(-c2noc(C(C)NS(=O)(=O)c3ccc(NC(C)=O)cc3)n2)cc1 (stereo not given) | inactive
O=C(c1cccc(Br)c1)N1CCN(C2=NS(=O)(=O)c3ccccc32)CC1 | inactive
Brc1ccc2nc(N3CCCC3)sc2c1 | 7.57 µM (active)
Cc1cccc(NC(=O)c2ccc3ccccc3n2)n1 | 6.01 µM (active)
O=C(COc1cc(Cl)c(Cl)cc1Cl)NCCc1ccccn1 | inactive
COc1ccc(OCc2ccc(-c3nc(C#N)c(N4CCN(c5ccccc5)CC4)o3)o2)cc1 | inactive
Cc1ccccc1C(=O)O | inactive
O=C(Cn1nnc(-c2ccccc2)n1)NC(=O)NC1CCCC1 | inactive
CCC(=O)N1c2ccccc2CC1C(=O)N1CCN(c2ccccc2F)CC1 (stereo not given) | inactive
CCOC(=O)N1CCC(NC(=O)c2cnn(-c3cccc(C)c3)c2C2CCN(C(=O)OC(C)(C)C)CC2)CC1 | inactive
N#Cc1c(NC(=O)C2CCCO2)sc2c1CCCCC2 (stereo not given) | 13.5 µM (active)
O=C(O)c1ccccc1-c1ccccc1C(=O)Nc1cccc2ccccc12 | inactive
COc1ccccc1CNC(=O)NCc1noc2ccc(C)cc12 | inactive
COc1ccc(NC(=O)CSC2=Nc3ccccc3C3=NC(CC(=O)NCc4ccccc4OC)C(=O)N23)cc1Cl (stereo not given) | inactive
CN1CCN(c2ccc(NC(=O)c3ccc4c(c3)OCCO4)cc2Cl)CC1 | 4.78 µM (active)
CN(CC(=O)Nc1ccccc1C(F)(F)F)C(=O)Cc1ccccc1F | inactive
Cc1ccc(NC(=O)C2CCCN2S(=O)(=O)c2cccc3cccnc23)c(C)c1 (stereo not given) | inactive
Cc1ccc2c(c1)N(C(=O)CCC(=O)NCc1ccccc1F)CC(C)O2 (stereo not given) | inactive
CC1CN(C(=O)N2CCC(C(=O)NCc3ccco3)CC2)c2cc(Cl)ccc2O1 (stereo not given) | inactive
O=C(CN1CCSCC1)N/N=C/c1ccc(Cl)cc1 | inactive
Cc1c(C(=O)NC2CCCCC2)oc2ccccc12 | 15.1 µM (active)
